# Bioassay records deposited in PubChem by several laboratories.
# Only some compounds are listed: those with a hit (about 1.3% of all), similar ones and a draw of the others.
# NCOA3 inh – inhibits human SRC3 coactivator; Q9Y6Q9; HEK293 GAL4-SRC3 luciferase reporter, luminescence; inhibition, % at 3.6 µM; 360,000 compounds, 0.17% hits;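 active = inhibition above a per-campaign cutoff, the mean of all compounds plus 3 SD, cut at about 60% in these data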;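 also: 0% = DMSO-treated cells and 100% = gossypol-treated cells at 36 µM; higher means less SRC3-driven luciferase light from the GAL4 reporter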
# NR5A2 inv ag – NR5A2 inverse agonism in reporter assay | O00482 | HEK293T StAR-luciferase reporter, LRH-1 transfected, 24 h | inhibition, % at 3.6 µM | 360,000 compounds, 0.13% hits | AID 602396;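 active = inhibition above the mean inhibition of all tested compounds plus 3 SD, cut at about 73% in these data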;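 also: 0% = DMSO wells and 100% = reporter-only cells lacking LRH-1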
# NCOA2 inhibitor – inhibits human steroid receptor coactivator 2 | HEK293 GAL4-SRC2 luciferase reporter, luminescence | inhibition, % at 9 µM | 370,000 compounds, 0.17% hits;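 active = inhibition above the mean inhibition of all tested compounds plus 3 SD, set per campaign, cut at about 52% in these data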;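 also: 0% = DMSO treated cells and 100% = cells given Gossypol at 36 µM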
# COUP-TFII inh – blocks human COUP-TFII nuclear receptor; P24468; HEK293T NGFI-A luciferase reporter, luminescence; inhibition, % at 8.6 µM; 370,000 compounds, 0.7% hits;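 active = inhibition above a per-plate cutoff, mean inhibition of test wells between control levels plus 3 SD, cut at about 38% in these data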;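 also: cells cotransfected with COUP-TFII expression vector driving the NGFI-A reporter; 0% = median of COUP-TF2 test wells and 100% = reporter-only cells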
# Gli-Sufu antag – blocks Gli-Sufu signaling in a luciferase reporter; Sufu-KO-LIGHT fibroblasts, Gli luciferase reporter luminescence; inhibition, % at 5 µM; 340,000 compounds, 0.74% hits;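 active = inhibition above about 55%, limit read from the data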;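 also: 0% = DMSO-treated cells and 100% = wells with medium but no cells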
# SRC1 inh – inhibitors of human steroid receptor coactivator 1 (SRC1); Q15788; HEK293 GAL4-SRC1 luciferase reporter, luminescence; inhibition, % at 3.6 µM; 360,000 compounds, 0.12% hits; AID 588354;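 active = inhibition above the campaign mean plus 3 SD, with each screening campaign given its own cutoff, cut at about 60% in these data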;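 also: 0% = DMSO treated cells and 100% = gossypol at 36 µM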
# Gli antag conf – confirmation of Gli-SUFU pathway antagonists | shares compounds with Gli-Sufu antag | Sufu-KO-LIGHT cells, Gli luciferase reporter, luminescence | inhibition, % at 5 µM | 2,500 compounds, 40% hits | AID 602428;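 active = mean inhibition at 5 µM reaching about 45%, limit read from the data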;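 also: plate controls were DMSO-treated cells for no effect and wells lacking cells for full effect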
# Gli cytotox – cytotoxic in Gli-SUFU antagonist counter-screen; shares compounds with Gli-Sufu antag; Sufu-KO-LIGHT cells cytotoxicity, ATP luminescence; cytotoxicity, % at 5 µM; 2,500 compounds, 32% hits; AID 651994;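 active = mean cytotoxicity at 5 µM above about 25%, limit read from the data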;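 also: cells exposed to compound overnight for roughly 16 to 18 hours; plate controls were DMSO wells with cells for no effect and medium without cells for full effect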
# Wnt3a cs – inhibits Wnt3a reporter, counter-screen for Gli-SUFU antagonists; shares compounds with Gli-Sufu antag; Wnt-LIGHT cells, Wnt3a-driven luciferase reporter, luminescence; inhibition, % at 6.25 µM; 2,500 compounds, 20% hits; AID 651995;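 active = mean inhibition above about 25%, limit read from the data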
# Starred values were filed as active, the others as inactive; . = no result given.
SMILES,NCOA3 inh,NR5A2 inv ag,NCOA2 inhibitor,COUP-TFII inh,Gli-Sufu antag,SRC1 inh,Gli antag conf,Gli cytotox,Wnt3a cs
O=C(NCCN1CCC2(CC1)C(=O)NCN2c1ccccc1)c1ccc(Cl)c(Cl)c1,.,.,-31,-17,.,.,.,.,.
COc1ccccc1N1CCN(Cc2ccccc2)CC1,1,0,-8,9,12,13,.,.,.
CCCC(=O)N1c2ccc(Cl)cc2C(c2ccccc2)=NCC1C(=O)NC(C)(C)C (stereo not given),.,.,16,4,.,.,.,.,.
COc1cc(C2c3cc4c(c(O)c3CC3COC(=O)C32)OCO4)cc(OC)c1OC (stereo not given),30,34,27,-71,62*,-5,57*,64*,-16
CSc1ncc(Br)c(N2CC2)n1,-4,-4,-16,0,-1,-13,.,.,.
N/C(=N\N=C\c1ccc(O)cc1O)N[N+](=O)[O-],-17,3,4,9,55*,4,14,15,42*
COc1ccc(S(=O)(=O)N2Cc3cnnn3-c3ccccc3C2C#N)cc1 (stereo not given),12,-1,34,-28,1,-10,.,.,.
O=C(O)C1C2c3ccccc3C(O)C1(C(=O)O)c1ccccc12 (stereo not given),19,0,12,-7,-2,-9,.,.,.
CN(C)c1ccc(/C=C/C=C/c2sc3ccccc3[n+]2C)cc1,39,47,9,28,82*,32,84*,40*,48*
CCOc1ccc(-n2c(O)c(C=Nc3ccc(N(CC)CC)cc3)c(=O)[nH]c2=O)cc1,1,-6,-19,-10,97*,8,11,17,-12
COc1ccccc1N1CCN(Cc2ccc(Br)s2)CC1,13,11,17,-1,58*,9,13,5,-16
N#CCC[C@@H]1CC[C@]2(CCCN(Cc3ccccn3)C2)O1,.,.,-22,-7,.,.,.,.,.
CCC1(OC(=O)CN)C(=O)OCc2c1cc1n(c2=O)Cc2cc3ccccc3nc2-1 (stereo not given),69*,87*,.,.,82*,27,59*,59*,-83
Clc1ccc([C@H]2CC3CCC2N3)cn1 (stereo not given in full),.,.,18,-15,.,.,.,.,.
COc1ccc(OC)c(CC(=O)O)c1,5,-11,-3,7,4,3,.,.,.
CN1C[C@H](O)[C@H]2C[C@@H]1c1ccccc1O2,.,.,20,-14,.,.,.,.,.
COc1ccc([C@@H]2C[C@H]3[C@@H](CN2)CON3C)cc1,.,.,-11,-21,.,.,.,.,.
O=C(Nc1ccccc1)N1CCC2(CC1)OCCO2,7,1,-5,17,-9,10,.,.,.
Fc1ccc2nc(-c3ccc(CN4CCC(n5nnc6ccccc65)CC4)cc3)c(-c3ccccc3)nc2c1,.,.,2,-2,.,.,.,.,.
Cc1c(N=Cc2c(O)n(CCc3ccccc3)c(=O)[nH]c2=O)c(=O)n(-c2ccccc2)n1C,0,-1,-17,-6,6,-34,.,.,.
Cc1ccc(N2C(=O)NC(=O)/C(=C\c3cc(C)n(-c4sc5c(c4C#N)CCCC5)c3C)C2=O)cc1,3,-5,-6,13,59*,-1,53*,42*,-45
O=C(NC(=O)N1CCC2(CC1)OCCO2)c1ccc(Cl)cc1,8,-9,-17,3,65*,-13,18,22,-7
C[n+]1c(-c2ccccc2)sc2ccccc21,-8,13,5,15,0,10,.,.,.
Cc1ncc(CN2CCCC(C(=O)c3ccc(C(C)(C)C)cc3)C2)s1 (stereo not given),-14,-11,-3,19,53,0,14,24,-90
Clc1cc(Cl)cc(CN2Cc3ccccc3-n3nncc3C2)c1,.,.,21,-11,.,.,.,.,.
SMILES,NCOA3 inh,NR5A2 inv ag,NCOA2 inhibitor,COUP-TFII inh,Gli-Sufu antag,SRC1 inh,Gli antag conf,Gli cytotox,Wnt3a cs
CCOP(=O)(OCC)OCC,-10,4,8,5,5,-57,.,.,.
O=C1NC(=S)N(c2ccccc2)C(=O)/C1=C/c1ccco1,-18,2,0,2,26,-52,.,.,.
N#Cc1ccc(NC(=S)N2Cc3ccc(Br)cc3-n3nncc3C2)cc1,.,.,10,10,.,.,.,.,.
O=C(NCCN1CCC2(CC1)C(=O)NCN2c1ccccc1)c1cccs1,.,.,-52,-13,.,.,.,.,.
CCOP(=O)(CCP(=O)(OCC)OCC)OCC.C[CH2][Sn]([Cl])([Cl])[CH2]C,-11,40,-42,21,63*,-24,63*,14,-25
CNP1(NC)=NC(C(F)(F)F)=NC(C(F)(F)F)=N1,5,-19,-17,5,56*,-7,11,6,-6
COc1cc2c(c(OC)c1OC)-c1ccc(O)c(=O)cc1C(NC(C)=O)CC2 (stereo not given),15,40,30,-82,61*,-165,66*,61*,29*
COc1ccc2c(c1)C(NC(C)=O)CCc1cc(OC)c(OC)c(OC)c1-2 (stereo not given),11,34,19,-79,50,-2,50*,64*,3
CC(=O)NC(Cc1ccc(N(CCCl)CCCl)cc1)C(=O)NCC(=O)NCC(=O)O (stereo not given),-15,-5,-24,7,53,-8,19,4,-2
COc1ccc(CC(=O)N(CCN(C)C)CC2CCCN(Cc3ccccc3F)C2)cc1 (stereo not given),-2,9,6,-5,50,11,29,11,-2
O=C(CF)NC(NC(=S)Nc1ccccc1O)C(Cl)(Cl)Cl (stereo not given),-3,14,-3,-5,87*,4,17,20,-17
Cc1c(N=Cc2c(O)n(Cc3ccc(F)cc3)c(=O)[nH]c2=O)c(=O)n(-c2ccccc2)n1C,20,5,-15,-13,63*,-8,23,4,-26
CC1=CC2OC3CC4OC(=O)C=CC=CC(=O)OCCC(C)C(O)C(=O)OCC2(CC1O)C4(C)C31CO1 (stereo not given),93*,97*,.,.,88*,94*,96*,82*,104*
